Assay results from PubChem BioAssay (EPA / NIEHS).
Values joined by “and” are separate entries in the source; they are usually repeats but may differ in a detail not shown here. Equal values may be shown once. Active and inactive are the calls of the source. The calls were made as follows: active = hit-call score of the fitted dose curve at least 0.9, where 1 is the maximum; inactive = score below 0.9.

read-out: JUN Transcription Factor, JUN (gene 3725); assay: LTEA_HepaRG_JUN: Life Technologies and Expression Analysis (LTEA) Assay for JUN Transcription Factor using HepaRG (AID 2283513); settings: mRNA level, 48 h; actives raise or lower the signal
Protocol: LTEA_HepaRG is a cell based, multiplexed-readout assay that uses HepaRG, a human liver cell line, with measurements taken at 48 hours after chemical dosing on a 96-well plate.LTEA_HepaRG_JUN is one of 102 assay component(s) measured in the LTEA HepaRG cell culture assay. It is a marker of Cell proliferation, survival, death.Data from the assay component LTEA_HepaRG_JUN was analyzed into 1 endpoint. This assay endpoint, LTEA_HepaRG_JUN, was analyzed with bidirectional fitting relative to DMSO as the negative control and baseline of activity. Using a type of inducible reporter, measures of mRNA induction for gain or loss-of-signal activity can be used to understand regulation of transcription factor activity. To generalize the intended target to other relatable targets, this assay endpoint is annotated to the dna binding intended target family, where the subfamily is basic leucine zipper.
A total of 1060 chemcials from the ToxCast library were tested in eight-point concentration-response experiments. Cell culture and cytotoxicity assays were conducted at Thermo Fisher Scientific's Custom Services facility (Madison, WI). A single lot of human HepaRG cells (Thermo Fisher Scientific, Frederick, MD) was used for the cell culture experiments. 96-well format collagen type I coated plates of human HepaRG cells were prepared using established methods. Briefly, cryopreserved HepaRG cells were thawed, plated at a density of approximately 100,000 cells/well in HepaRG Thaw, Plate, and General Purpose media (HPRG770, Thermo Fisher Scientific), and incubated for 48 hours. 0.5% DMSO was selected as vehicle control to balance the requisite need of DMSO in HepaRG cultures to maintain differentiation (for example, baseline metabolism, proportions of hepatocytes vs. cholangiocytes), while enabling further hepatic receptor pathway activation (for example, PXR and CAR) in response to chemical exposure. 48 hours after plating, the culture medium was replaced with HepaRG Serum-Free Incudtion Media. Cells were exposed to each test chemical in duplicate and maintained in CO2 incubators for another 48 hours. Chemical plates were thawed to room temperature and 200x concentrations of treatment groups were prepared. 8-point conentration-reponse curves were made with the highest exposure at 100 uM, followed by half-log dilutions, all in 0.5% DMSO. Each test plate contained variouse controls, induction positive controls (1mM phenobarbital), cytotoxicity positive controls ([…] aflatoxin B1), vehicle controls (0.5% DMSO), and total lysis controls (0.5% DMSO). Cell morphology images were taken using an Essen IncuCyte FLR automated microscope, with six 96-well plates imaged in about 24 minutes. Images were captured and exported and JPEG files. Spent culture media was transfered to black-well plates for the LDH assay, and remaining media was sorted at -80 C for later use. Cells were treated with RLT buffer and frozen until shipped for gene expression analysis. Total RNA was isolated from the cell suspension in 75 uL of Buffer RLT (Qiagen, Germantown, MD 20874) by Quintiles/Expression Analysis (Durham, NC) using a custom isolation procedure. Total RNA from each plate well was transferred to a preamplification plate. Fluidigm's 96.96 Dynamic ArrayTM (Fluidigm, Amsterdam, the Netherlands) technology was used for gene expression analyses by quantitative reverse transcription polymerase chain reaction (qRT-PCR, performed by Quintiles/Expression Analysis, Durham, NC)89. Standard TaqManTM Assays (Applied Biosystems/ThermoFisher Scientific, Foster City, CA) were used to assess the expression of 93 genes selected based on their selectivity and sensitivity to important hepatic receptors known to be modulated by environmental chemicals; importance in human hepatocyte functionality; and hepatotoxicity. […]

Row | Structure (SMILES) | outcome | AC50
1 | Oc1ccccc1-c1ccccc1 | inactive | –
2 | Cc1ccc(-c2c(Cl)nc(C#N)n2S(=O)(=O)N(C)C)cc1 | inactive | –
3 | COC(=O)C(C)Oc1ccc(Oc2ccc(Cl)cc2Cl)cc1 (stereo not given) | inactive | –
4 | CCOc1cc(Oc2ccc(C(F)(F)F)cc2Cl)ccc1[N+](=O)[O-] | inactive | –
5 | COC(=O)C=C(C)OP(=O)(OC)OC | inactive | –
6 | O=C(O)COc1nc(Cl)c(Cl)cc1Cl | inactive | –
7 | CCOC(=O)CC(SP(=S)(OC)OC)C(=O)OCC (stereo not given) | inactive | –
8 | CS/C(C)=N/OC(=O)N(C)SN(C)C(=O)O/N=C(\C)SC | inactive | –
9 | CC(C)Oc1cc(-n2nc(C(C)(C)C)oc2=O)c(Cl)cc1Cl | inactive | –
10 | COC(=O)N(OC)c1ccccc1COc1ccn(-c2ccc(Cl)cc2)n1 | inactive | –
11 | O=C(O)c1nc(Cl)ccc1Cl | inactive | –
12 | CC1=C(C(=O)Nc2ccccc2)SCCO1 | inactive | –
13 | N#Cc1nn(-c2c(Cl)cc(C(F)(F)F)cc2Cl)c(N)c1S(=O)C(F)(F)F (stereo not given) | – | 50.2 µM (active)
14 | COP(=S)(OC)Oc1nc(Cl)c(Cl)cc1Cl | inactive | –
15 | CCNc1nc(Cl)nc(NCC)n1 | inactive | –
16 | COc1ccc(C(c2ccc(OC)cc2)C(Cl)(Cl)Cl)cc1 | inactive | –
17 | CCCCC(CC)COC(=O)c1ccccc1C(=O)OCC(CC)CCCC (stereo not given) | inactive | –
18 | COc1nc(NC(C)C)nc(NC(C)C)n1 | inactive | –
19 | CC(C)C1(C)N=C(c2nc3ccccc3cc2C(=O)O)NC1=O (stereo not given) | inactive | –
20 | CCCN(CCC)c1c([N+](=O)[O-])cc(S(N)(=O)=O)cc1[N+](=O)[O-] | – | 94.2 µM (active) and 79.3 µM (active) and 74.8 µM (active)

Row | Structure (SMILES) | outcome | AC50
21 | CO/C=C(/C(=O)OC)c1ccccc1Oc1cc(Oc2ccccc2C#N)ncn1 | inactive | –
22 | Fc1ccc(Oc2ccnc3cc(Cl)cc(Cl)c23)cc1 | inactive | –
23 | CNC(=S)S | inactive | –
24 | C=CCC1=C(C)[C@@H](OC(=O)[C@@H]2[C@@H](C=C(C)C)C2(C)C)CC1=O | inactive | –
25 | CNC(=O)ON=CC(C)(C)SC | inactive | –
26 | CCON=C(CC)C1=C(O)CC(c2c(C)cc(C)cc2C)CC1=O (stereo not given) | inactive | –
27 | C=CCC1=C(C)C(OC(=O)C2C(C=C(C)C)C2(C)C)CC1=O (stereo not given) | inactive | –
28 | CCCCOC(=O)c1ccccc1C(=O)OCCCC | inactive | –
29 | CCNc1nc(Cl)nc(NC(C)C)n1 | inactive | –
30 | CC(Oc1ccc(Cl)cc1Cl)C(=O)O (stereo not given) | inactive | –
31 | N#CC(CCc1ccc(Cl)cc1)(Cn1cncn1)c1ccccc1 (stereo not given) | – | 90.3 µM (active)
32 | O=C(Nc1ccccc1)Nc1ccnc(Cl)c1 | inactive | –
33 | CCOC(=O)C(Cl)Cc1cc(-n2nc(C)n(C(F)F)c2=O)c(F)cc1Cl (stereo not given) | inactive | –
34 | COc1cnc(OC)n2nc(NS(=O)(=O)c3c(OCC(F)F)cccc3C(F)(F)F)nc12 | inactive | –
35 | Cc1c(F)c(F)c(COC(=O)C2C(/C=C(\Cl)C(F)(F)F)C2(C)C)c(F)c1F (stereo not given) | inactive | –
36 | C=CC1(C)OC(=O)N(c2cc(Cl)cc(Cl)c2)C1=O (stereo not given) | inactive | –
37 | CCCC1COC(Cn2cncn2)(c2ccc(Cl)cc2Cl)O1 (stereo not given) | inactive | –
38 | CCOP(=S)(OCC)SCn1c(=O)oc2cc(Cl)ccc21 | inactive | –
39 | Cc1cc(Cl)ccc1OCC(=O)O | inactive | –
40 | COP(N)(=O)SC (stereo not given) | inactive | –
